This passage reports outcome and AC50 results from PubChem BioAssay (EPA / NIEHS).

Assay [1] in a line: CCTE_Harrill_HTTr_Apoptosis_MCF7: CCTE's 6-hour Apoptosis Assessment for the High-Throughput Transcriptomics (HTTr) Platform, in MCF-7 cells cultured in DMEM + 10% fetal bovine serum, Harrill Lab (AID 2284011). The method, boiled down:
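MCF-7 cells in DMEM + 10% fetal bovine serum were exposed to chemicals for 6 hours over an eight-point dilution series. Caspase-3/7 activation was imaged by high content imaging with CellEvent Caspase 3/7 Green; bidirectional fitting used DMSO as baseline.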

Assay [2] in a line: CCTE_Harrill_HTTr_CellCount_MCF7: CCTE's Cell Proliferation Assessment for the High-Throughput Transcriptomics (HTTr) Platform, Harrill Lab (AID 2284012; active = hit-call score of the fitted dose curve at least 0.9, where 1 is the maximum;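 also: intended direction is loss of nuclei count meaning fewer cells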). In a few lines: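 For this full-screen endpoint, MCF-7 cultures received eight compound dilutions for six hours. Well nuclei counts from Hoechst imaging were analyzed relative to DMSO.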
Assay [3] addresses Estrogen receptor (Homo sapiens) (UniProt P03372). Put plainly: CCTE_Deisenroth_AIME_384WELL_LUC_Active: CCTE's 384-well Estrogen Receptor Transactivation Assay with AIME metabolic competence (ERTA luciferase; metabolism positive), Deisenroth Lab (AID 2284030; active = hit-call score of the fitted dose curve at least 0.9, where 1 is the maximum). The method, boiled down:
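Test chemicals (10-point series, 0.002 - 200 uM) were preincubated 2 hours with alginate-immobilized phenobarbital/beta-naphthoflavone-induced male Sprague Dawley rat liver S9; conditioned medium then went onto VM7Luc4E2 breast cells for 24 hour. Luciferase gain-of-signal fitted relative to 17beta-estradiol.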

Assay [4] is described as follows: CCTE_Deisenroth_AIME_384WELL_CTox_Active: Cytotoxicity Assessment (CTOX) in CCTE's 384-well Estrogen Receptor Transactivation Assay with AIME metabolic competence (metabolism positive), Deisenroth Lab (AID 2284037; active = hit-call score of the fitted dose curve at least 0.9, where 1 is the maximum;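 also: chemicals first conditioned 2 h by alginate-bound induced rat liver S9 before cells; activity means signal loss indicating cell death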). In a few lines:
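VM7Luc4E2 breast cells received medium pre-incubated 2 h with chemical over alginate microspheres holding induced male Sprague Dawley rat liver S9; viability read 24 h later by protease-substrate fluorescence. Loss of signal, bidirectional fit, 0.002–200 uM.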

Assay [5] can be described thus: CCTE_Shafer_MEA_acute_burst_number: CCTE's Neural Acute Assay for Single-Electrode Bursts, Shafer Lab (AID 2284013). The method, boiled down:
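Burst totals were derived with adaptive spike detection (8x rms threshold) on filtered signals from rat cortical cultures; change relative to pre-treatment baseline after 40-min compound exposure (0.03-40 uM) was fitted in the negative direction against DMSO.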

The nature of assay [6]: CCTE_Shafer_MEA_acute_per_burst_spike_number_mean: CCTE's Neural Acute Assay for Average Number of Spikes Per Burst, Shafer Lab (AID 2284015).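 Also: hits are decreases in mean spikes per burst versus baseline.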 The method, boiled down: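 Primary rat cortical neurons on 48-well MEA plates, treated on DIV 13 or 15 at 0.03-40 uM. Spontaneous activity recorded 40 min before and 40 min after compound at 37 C; percent change in mean spikes per single-electrode burst per well, fitted in the loss direction versus DMSO.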

A short description of assay [7]: CCTE_Shafer_MEA_acute_interburst_interval_mean: CCTE's Neural Acute Assay for Mean Interburst Interval, Shafer Lab (AID 2284016).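 Also: percent change of mean interburst interval versus each well's own pre-dose baseline; curves fitted for decrease in interburst interval relative to DMSO.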 The method, boiled down: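 Primary rat cortical neurons on 16-electrode MEA wells were recorded 40 min at baseline on DIV 13 or 15, then 40 min after compound (0.03-40 uM), at 37 C. Value is percent change in mean interburst interval per well, DMSO as negative control.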

A short description of assay [8]: CCTE_Shafer_MEA_acute_burst_percentage_mean: CCTE's Neural Acute Assay for Percentage of Spikes in a Burst, Shafer Lab (AID 2284017). The method, boiled down: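 Primary rat cortical neurons on 16-electrode MEA wells; 40 min baseline recorded at DIV 13 or 15, then 40 min after compound (0.03-40 uM) at 37 C. Well-mean fraction of spikes in single-electrode bursts; percent change from baseline, DMSO as negative control.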

A short description of assay [9]: CCTE_Shafer_MEA_acute_burst_percentage_std: CCTE's Neural Acute Assay for Standard Deviation of Burst Percentage, Shafer Lab (AID 2284018).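 Also: fitted in the negative direction so actives lower burst percentage SD.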 The method, boiled down:
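Primary rat cortical neurons on 16-electrode MEA wells were recorded 40 min at baseline (DIV 13 or 15), then 40 min after compound (0.03-40 uM), at 37 C. Well value is SD across electrodes of spikes-in-bursts/total spikes; endpoint is percent change, DMSO-referenced.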

Assay [10] can be described thus: CCTE_Shafer_MEA_acute_per_network_burst_spike_number_std: CCTE's Neural Acute Assay for Standard Deviation of Number of Spikes in a Network Burst, Shafer Lab (AID 2284020).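 Also: fitted for decrease in spike-number SD versus DMSO so actives lower it.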 The method, boiled down: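 Acute MEA exposure, rat cortical neurons, 0.03-40 uM. Per-well % change versus own baseline; DMSO as negative control.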
A short description of assay [11]: CCTE_Shafer_MEA_acute_per_network_burst_electrodes_number_mean: CCTE's Neural Acute Assay for Mean Number of Electrodes in a Network Burst, Shafer Lab (AID 2284021).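 Also: curves fitted for decreases only so hits reduce electrodes per burst.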 The method, boiled down:
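Rat primary cortical neurons on 16-electrode MEA wells were recorded 40 min at baseline on DIV 13 or 15, then 40 min after compound (0.03-40 uM), at 37 C. Value is percent change per well, fitted in loss direction versus DMSO.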

Assay [12] in a line: CCTE_Shafer_MEA_acute_network_burst_percentage: CCTE's Neural Acute Assay for Percentage of Network Bursts, Shafer Lab (AID 2284022).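 Also: curves fitted for loss so actives lower network burst percentage.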 In a few lines: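 Primary rat cortical neurons on 16-electrode MEA wells, treated on DIV 13 or 15 with compound (0.03-40 uM); 40-min baseline and 40-min post-exposure recordings at 37 C. Value is percent change in spikes within network bursts versus baseline, DMSO negative control.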

A short description of assay [13]: CCTE_Shafer_MEA_acute_cross_correlation_area: CCTE's Neural Acute Assay for Area of Cross Correlation, Shafer Lab (AID 2284024).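 Also: area under pooled inter-electrode spike cross-correlation near zero lag as percent change from own baseline; curves fitted for loss of cross-correlation area so actives lower synchrony.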 The method, boiled down:
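Primary rat cortical neurons on 48-well MEA plates (16 electrodes/well) were recorded 40 min at baseline on DIV 13 or 15, then 40 min with compound (0.03-40 uM) at 37 C; cross-correlation area expressed as percent change from baseline.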

Assay [14] in a line: CCTE_Shafer_MEA_acute_synchrony_index: CCTE's Neural Acute Assay for Synchrony, Shafer Lab (AID 2284027).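 Also: network synchrony index of spontaneous spiking in primary rat cortical neurons on MEAs; fitted for loss of signal so actives lower synchrony relative to DMSO.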 In a few lines:
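Acute exposure of rat primary cortical neurons (DIV 13 or 15) at 0.03-40 uM. Synchrony index, 40 min before vs after, as % change relative to DMSO control.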

The nature of assay [15]: CCTE_Shafer_MEA_dev_firing_rate_mean: CCTE's Neural Network Formation Assay for Mean Firing Rate, Shafer Lab (AID 2284031). The method, boiled down: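 Extracellular spike frequency, AUC over DIV 5–12 recordings, in rat cortical neuron MEA cultures dosed from plating; loss direction vs DMSO.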
A short description of assay [16]: CCTE_Shafer_MEA_dev_per_burst_spike_percent: CCTE's Neural Network Formation Assay for Percent of Spikes in a Burst, Shafer Lab (AID 2284032). The method, boiled down: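 Value is trapezoidal AUC over recordings on days 5, 7, 9 and 12 of the well-mean fraction of spikes falling in single-electrode bursts; rat cortical cultures exposed continuously from plating, treatment renewed DIV 5 and 9, fitted downward against DMSO.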

Assay [17] concerns the target Estrogen receptor (Homo sapiens) (UniProt P03372). The experiment in a line: CCTE_Deisenroth_AIME_96WELL_LUC_Active: CCTE's 96-well Estrogen Receptor Transactivation Assay with AIME metabolic competence (ERTA luciferase; metabolism positive), Deisenroth Lab (AID 2284023; active = hit-call score of the fitted dose curve at least 0.9, where 1 is the maximum). In a few lines:
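Metabolism-positive mode: induced rat hepatic S9 in alginate microspheres conditions test solutions (0.002 - 200 uM, 10 points) for 2 hours. VM7Luc4E2 ER luciferase reporter cells then exposed 24 h; positive-direction fit against 17beta-estradiol, n=4 typical.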

The target is the same in assay [18]. The experiment in a line: CCTE_Deisenroth_AIME_96WELL_LUC_Inactive: CCTE's 96-well Estrogen Receptor Transactivation Assay without AIME metabolic competence (ERTA luciferase; metabolism negative), Deisenroth Lab (AID 2284025; active = hit-call score of the fitted dose curve at least 0.9, where 1 is the maximum). The method, boiled down:
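Metabolism-negative arm: chemicals (0.002–200 uM, 10 points) incubated 2 h with alginate-water microspheres, then medium moved onto VM7Luc4E2 cells for 24 h luciferase read-out. Positive direction vs 17beta-estradiol; n≥4 experiments.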

The nature of assay [19]: CCTE_Deisenroth_AIME_96WELL_CTox_Active: Cytotoxicity Assessment (CTOX) in CCTE's 96-well Estrogen Receptor Transactivation Assay with AIME metabolic competence (metabolism positive), Deisenroth Lab (AID 2284028; active = hit-call score of the fitted dose curve at least 0.9, where 1 is the maximum). In a few lines:
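Cytotoxicity in VM7Luc4E2 breast cells after 24 h exposure to medium from a 2 h metabolic pre-incubation with induced rat hepatic S9 in alginate microspheres; fluorescent live-cell protease readout, 10-point series 0.002–200 uM, n=4.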

Assay [20] can be described thus: CCTE_Deisenroth_AIME_96WELL_CTox_Inactive: Cytotoxicity Assessment (CTOX) in CCTE's 96-well Estrogen Receptor Transactivation Assay without AIME metabolic competence (metabolism negative), Deisenroth Lab (AID 2284029; active = hit-call score of the fitted dose curve at least 0.9, where 1 is the maximum). In a few lines: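 Cytotoxicity in VM7Luc4E2 breast cells was scored as loss of fluorescent signal from a live-cell protease substrate 24 h after exposure, using bidirectional curve fitting. Test media came from a 2 h metabolism-negative pre-incubation (alginate-water, no hepatic S9) of compounds at 0.002-200 uM, with at least four replicates.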

Results filed as inconclusive are left out. Active and inactive are the calls of the source. The calls were made as follows, unless noted: active = hit-call score of the fitted dose curve at least 0.9, where 1 is the maximum; inactive = score below 0.9.

Sequence of Estrogen receptor (Homo sapiens) (P03372 whole entry, looked up): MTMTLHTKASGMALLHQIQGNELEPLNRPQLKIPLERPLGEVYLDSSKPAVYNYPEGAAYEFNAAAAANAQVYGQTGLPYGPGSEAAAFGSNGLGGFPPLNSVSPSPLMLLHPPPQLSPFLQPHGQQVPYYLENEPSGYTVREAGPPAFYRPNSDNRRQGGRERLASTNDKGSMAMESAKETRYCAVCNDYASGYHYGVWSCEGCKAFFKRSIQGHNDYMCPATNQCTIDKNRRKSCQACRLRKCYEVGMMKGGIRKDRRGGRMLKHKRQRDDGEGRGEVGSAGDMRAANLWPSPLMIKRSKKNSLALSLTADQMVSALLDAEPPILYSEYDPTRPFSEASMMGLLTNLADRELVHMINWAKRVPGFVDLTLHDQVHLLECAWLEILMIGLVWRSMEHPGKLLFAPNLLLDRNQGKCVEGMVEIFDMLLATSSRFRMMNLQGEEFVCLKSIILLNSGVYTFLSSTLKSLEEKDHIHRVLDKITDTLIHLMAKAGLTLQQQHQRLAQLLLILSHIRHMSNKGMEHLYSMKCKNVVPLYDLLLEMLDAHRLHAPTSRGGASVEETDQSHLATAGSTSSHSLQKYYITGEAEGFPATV

With `CCCCOCCO`, the outcome in [1], in [2] and in assay [3] was inactive.

For the compound `C[C@@H]1C[C@H]2[C@@H]3CCC4=CC(=O)C=C[C@]4(C)[C@@]3(F)[C@@H](O)C[C@]2(C)[C@@]1(O)C(=O)COP(=O)(O)O`, the outcome in assay [1], in assay [2] and in assay [4] was inactive.

What is called AC50 is the midpoint of the concentration-response curve, whichever way the signal moves. As to `CCN(CC)CCNc1ccc(CNC=O)c2sc3ccc(OC)cc3c(=O)c12`, the outcome in assay [1] and in assay [2] was inactive. The AC50 in [4] was 130 µM (active).

`CCCOc1sc(C(=O)N2CCC(c3cc(CN)ccc3F)CC2)c(C)c1Br`: the compound was classed as inactive in assay [5], in [6], in assay [7], in assay [8], in [9] and in assay [10]. In addition, the outcome in [11], in assay [12], in assay [13] and in assay [14] was inactive.

`CN1CCC[C@H]1c1cccnc1`: the values for the AC50 in [5] and in assay [13] were 0.0479 µM (active) and 0.7 µM (active), respectively. Also, the call in assay [6], in assay [7], in [8], in assay [9], in assay [10] and in assay [11] was inactive. For the same compound, the call in assay [12], in [14], in assay [3], in [15], in assay [16] and in assay [4] was inactive.

For `OC1CCCCC1`, the outcome in [1], in assay [2], in assay [3] and in assay [4] was inactive.

Turning to `CCCCC(CC)COC(=O)CCCCC(=O)OCC(CC)CCCC` (stereo not given), the result in assay [1], in assay [2], in [17], in [18], in [19] and in assay [20] was inactive.

With `CC[C@H](c1ccc(O)cc1)[C@@H](CC)c1ccc(O)cc1`, the outcome in [1], in assay [5], in assay [6], in [7], in assay [8] and in assay [9] was inactive. In addition, the compound was called inactive in assay [10], in assay [11], in [12], in [13] and in [14].

For the compound `ClC1=C(Cl)C(Cl)(Cl)C(Cl)=C1Cl`, the outcome in assay [1], in assay [2], in assay [3] and in assay [4] was inactive.

In the case of `CC(C)(C)c1cc(C(C)(C)C)c(O)c(C(C)(C)C)c1`, the compound was classed as inactive in [5], in assay [6], in assay [7], in [8], in assay [9] and in [10]. In addition, the compound was classed as inactive in assay [11], in [12] and in assay [13]. Moreover, the AC50 in assay [14] is 0.167 µM (active).

Regarding `c1ccc2cc3c(ccc4ccccc43)cc2c1`, the outcome in assay [1], in assay [19], in assay [20], in assay [15] and in [16] was inactive. Besides, the AC50 is 11.8 µM (active) in assay [17], 5.25 µM (active) in assay [18] and 53.8 µM (active) in assay [3].

`c1ccc2c(c1)ccc1ccccc12`: the outcome in assay [1], in assay [17], in [20], in [15] and in [16] was inactive. The concentration at half-maximal activity (AC50) in [18] is 133 µM (active).

For `CN(C)C=O`, the call in [5], in [6], in assay [7], in assay [8], in assay [9] and in [10] was inactive. The call in assay [11], in assay [12], in assay [13] and in [14] was inactive.

For `CCCCCCC(=O)O`, the result in assay [1], in assay [2] and in assay [3] was inactive.

As for `CC(O)CO` (stereo not given), the result in assay [1], in [2], in assay [15] and in assay [16] was inactive.

In the case of `OCCC(F)(F)C(F)(F)C(F)(F)C(F)(F)C(F)(F)C(F)(F)F`, the outcome in [1], in assay [2], in assay [3], in assay [15], in [16] and in assay [4] was inactive.
